A word on the cell viability: it is a read-out of living cells in per cent, often relative to untreated cells.

Results on 40 molecules are retold here after the supplement of paper PMC10981050.

Structures are written as SMILES. Counter-ions that a name gives are not always drawn.

The experiment concerns OCI-AML2. In words: cell viability relative to vehicle control; higher = less cytotoxic. Particulars: 10 µM; SRSF2 genotype: wt/wt. Summed up: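 Mutant clones made by CRISPR editing and their isogenic wild-type counterparts, from four leukaemia lines, were exposed to a single 10 µM dose of each library compound for 48 h. The supernatant was then removed and CellTiter-Glo luminescence was read. Viability was reported as percent of the on-plate vehicle control.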
With `CCCCCCCCCCCCc1ccc(S(=O)(=O)Nc2nncs2)cc1`, the cell viability stood at 111%.
Turning to `C#C[C@]1(O)CC[C@H]2[C@@H]3CCc4cc(O)ccc4[C@H]3CC[C@@]21C` [Ethinyl Estradiol], the cell viability is 79.7%.
With `C[C@]12CCC(=O)C=C1[C@@H]1C[C@@H]1[C@H]1[C@@H]3[C@@H]4C[C@@H]4[C@@]4(CCC(=O)O4)[C@@]3(C)CC[C@@H]12` [Drospirenone] the figure was 92.7%; with `CS(=O)(=O)CCNCc1ccc(-c2ccc3ncnc(Nc4ccc(OCc5cccc(F)c5)c(Cl)c4)c3c2)o1` [Lapatinib], 45.5%; with `C[C@H](CC[C@@]1(O)O[C@H]2C[C@H]3[C@@H]4CC=C5C[C@@H](O[C@@H]6O[C@H](CO)[C@@H](O[C@@H]7O[C@@H](C)[C@H](O)[C@@H](O)[C@H]7O)[C@H](O)[C@H]6O[C@@H]6O[C@@H](C)[C@H](O)[C@@H](O)[C@H]6O)CC[C@]5(C)[C@H]4CC[C@]3(C)[C@H]2[C@@H]1C)CO[C@@H]1O[C@H](CO)[C@@H](O)[C@H](O)[C@H]1O` [Protodioscin], 0.5%.
With `CC(=NNC(=S)N1CCC1)c1ccccn1`, the cell viability was 9.98%.
With `CN(CC(=O)N(Cc1ccc(C2CCCCC2)cc1)c1ccc(C(=O)O)c(O)c1)S(=O)(=O)c1c(F)c(F)c(F)c(F)c1F` the figure was 5.48%; with `CNS(=O)(=O)Nc1nccc(Cc2c(C)c3ccc(Oc4ncccn4)cc3oc2=O)c1F`, 40.4%.
With `CC(C)n1c([C@H](C)Nc2ncnc(N)c2C#N)cc2cccc(-c3ccc(=O)n(C)c3)c2c1=O` the figure was 19.1%.
Then `CCCN(CCC)C(=O)C1=Cc2ccc(-c3ccc(C(=O)N4CCCC4)cc3)cc2N=C(N)C1` [Motolimod (VTX-2337)], with 29%.
Regarding `O=C(O)[C@H]1O[C@@H](Oc2cc3oc(-c4ccc(O)cc4)cc(=O)c3c(O)c2O)[C@H](O)[C@@H](O)[C@@H]1O` [Scutellarin], the cell viability turned out to be 109%.
Then `CS(=O)(=O)c1ccc(-c2nnc(/C=C/c3nnc(-c4ccc(C#N)cc4)o3)n2-c2ccccc2Cl)nc1`, with 110%; and `CC(C)=CCCC(C)=CCCC(C)=CCCC(C)=CCC1=C(C)C(=O)c2ccccc2C1=O` [Vitamin K2], with 89.1%; and `OCC(CO)N[C@H]1C[C@](O)(CO)[C@@H](O)[C@H](O)[C@H]1O` [Voglibose], with 109%.
Then `C[C@]12CC[C@@H]3c4ccc(OC(=O)c5ccccc5)cc4CC[C@H]3[C@@H]1CC[C@@H]2O` [Estradiol Benzoate], with 46.7%.
On to `CC(C)(Sc1ccncc1-c1ccc(C#N)c2ccccc12)C(=O)O` [Verinurad (RDEA3170)], for which the cell viability stood at 105%.
Then `N#Cc1c(Oc2ccc(F)c(NC(=O)Cc3cccc(C(F)(F)F)c3)c2)ccc2nc(NC(=O)C3CC3)sc12`, with 36.8%; and `O=C(CSc1nc2c(c(=O)n1-c1ccccc1)SCC2)Nc1ccc(-c2ccccc2)cn1`, with 103%; and `C=C(C)C1CC=C(C)CC1` (single isomer, unassigned; (+)) [(+)-Dipentene], with 115%.
Consider `NC(=O)Nc1cc(-c2cccc(F)c2)sc1C(=O)N[C@H]1CCCNC1`, for which the cell viability was found to be 8.51%.
Then `Cc1[nH]c(=O)c(C#N)cc1-c1ccncc1` [Milrinone (Primacor)], with 96%; and `NCCCC[C@@H]1NC(=O)[C@@H](Cc2ccc(O)cc2)NC(=O)[C@H](CC(=O)O)NC(=O)CNC(=O)[C@H](CCCN=C(N)N)NC1=O` [Cyclo(RGDyK)], with 93.9%; and `CCN(Cc1ccncc1)C(=O)C(CO)c1ccccc1` (stereo not given) [Tropicamide], with 116%.
Then `O=c1c2cc(O)c(O)cc2oc2cc(O)c([C@@H]3O[C@H](CO)[C@@H](O)[C@H](O)[C@H]3O)c(O)c12` [Mangiferin], with 102%; and `C=CC[S+]([O-])C[C@H](N)C(=O)O` (stereo not given in full) [Alliin], with 98.2%.
Then `CCN1CCN(Cc2ccc(C(=O)Nc3ccc(C)c(Oc4ccc5c(c4)CC(=O)N5)c3)cc2C(F)(F)F)CC1`, with 44.8%; and `Cc1cc(C)c(-c2csc(NC(=O)c3ccccc3)n2)c(C)c1`, with 27.5%.
Regarding `COc1ccccc1OCC(O)CN1CCN(CC(=O)Nc2c(C)cccc2C)CC1` (stereo not given) [Ranolazine dihydrochloride], the cell viability was found to be 111%.
With `COc1cc2c(=O)c(-c3ccc(O)cc3)coc2cc1O[C@@H]1O[C@H](CO)[C@@H](O)[C@H](O)[C@H]1O` [Glycitin] the figure was 87%.
With `C#C[C@]1(O)CC[C@H]2[C@@H]3CCc4cc(OC5CCCC5)ccc4[C@H]3CC[C@@]21C` [Quinestrol] the figure was 60.6%.
Then `CC(C)(Cc1ccc2ccccc2c1)NC[C@@H](O)COc1cccc(Cl)c1C#N`, with 1.15%; and `CC(=O)[C@@]1(O)CC[C@H]2[C@@H]3C[C@H](C)C4=CC(=O)CC[C@]4(C)[C@H]3CC[C@@]21C` [Medroxyprogesterone], with 104%.
For the molecule `CCOC(=O)[C@H](CCc1ccccc1)N[C@@H](C)C(=O)N1[C@H](C(=O)O)C[C@@H]2CCC[C@@H]21` [Ramipril (Altace)], the cell viability turned out to be 86.3%.
Then `CCCCS(=O)(=O)N[C@@H](Cc1ccc(OCCCCC2CCNCC2)cc1)C(=O)O` [Tirofiban Hydrochloride], with 107%.
With `CC(C)n1nc(-c2cc3cc(O)ccc3[nH]2)c2c(N)ncnc21` [Torkinib (PP242)] the figure was 15.1%.
Then `O.O.O.O.O.O.O.[Cl][La]([Cl])[Cl]` [Lanthanum(III) chloride heptahydrate], with 99.4%; and `CC(C)c1c2cc(-c3ccnc(NC4CCC(NC5CCOCC5)CC4)n3)ccc2nn1C` (stereo not given), with 13.2%; and `COc1cc(N2CCC(N3CCN(C)CC3)CC2)ccc1Nc1ncnc(Nc2ccccc2S(=O)(=O)C(C)C)n1`, with 21.9%.
For the molecule `C#C[C@]1(O)CC[C@H]2[C@@H]3CCC4=CC(=O)CC[C@@H]4[C@H]3CC[C@@]21CC` [Levonorgestrel (Levonelle)], the cell viability was 108%.
Take `NC(=O)c1cccc2cn(-c3ccc([C@@H]4CCCNC4)cc3)nc12` [MK-4827(Niraparib) tosylate]: the cell viability was determined as 47.3%.
